Sm TGR block: qHTS Assay for the Inhibitors of Schistosoma Mansoni Peroxiredoxins | Schistosoma mansoni thioredoxin glutathione reductase (TGR), Q962Y6 | purified TGR, DTNB reduction, TNB absorbance 405 nm | Potency, µM (series often up to 114 µM), most hits filed as inhibitors | 360,000 compounds, 3% hits | AID 485364, 2010; note: nearly all actives have a fitted effect of over 60% in size
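First, TGR (20 nM dispensed) and NADPH were mixed with compound. Second, a 15 min room-temperature incubation followed. Third, further NADPH and then DTNB were added to start the reaction. Finally, TNB absorbance was monitored kinetically.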
FMDV antiviral: High Throughput Screening for Foot and Mouth Disease Virus Antivirals. AID 1159524, 2015. 410,000 compounds, 1.2% hits. FMDV antiviral cell-based qHTS. Potency, µM (top dose mostly 57.9 µM), usual class: inhibitors; calls by dose curve; tested in HEK293T cells; note: read-out not given here; nearly all actives have a fitted effect of over 45% in size
RE007 growth inh: qHTS Assay for Inhibitors of the HIV-1 protein Vpr. S. pombe RE007 Vpr strain, BacTiter-Glo ATP luminescence, 24 h. Potency, µM (highest dose often 92.2 µM), actives largely listed as inhibitors. 360,000 compounds, 0.21% hits; active = well fitted falling curve with a large enough effect; inconclusive = small, poorly fitted or top-dose-only effect; inactive = no such curve, though single readings can be large or run the other way; note: nearly all actives have a fitted effect of over 50% in size
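Fission yeast strain RE007, carrying one chromosomally integrated HIV-1 vpr copy, was seeded at OD 0.01 in PMG+AL medium with 23 nL pinned compound. After 24 h at 30 °C and 99% humidity, viability was read by BacTiter-Glo luminescence.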
Lassa entry inh: qHTS for Inhibitors of binding or entry into cells for Lassa Virus; Lassa virus pseudotype entry inhibition, cell reporter; Potency, µM (series often up to 37.9 µM), actives largely listed as inhibitors; 300,000 compounds, 1.2% hits; calls by dose curve; tested in HEK293 cells; note: nearly all actives have a fitted effect of over 50% in size
MARV entry inh: qHTS for inhibitors of binding or entry into cells for Marburg Virus; Potency, µM (titrated, usually from 37.8 µM), actives largely listed as inhibitors; 300,000 compounds, 1.8% hits; Marburg virus pseudotyped entry inhibition, cell reporter; calls by dose curve; tested in HEK293 cells
HCV inh: qHTS Assay for Inhibitors of Hepatitis C Virus (HCV) | Huh7.5.1 HCVcc-Cre infection, luciferase reporter, 44 h | Potency, µM (doses to about 41.8 µM), hits mostly inhibitors | 340,000 compounds, 3.4% hits | AID 651820, 2012
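Whole-lifecycle infectious HCVcc-Cre system; cells 1,000/well, compound then virus (~0.5 moi) added 4 h after plating, 44 h culture. Luciferase read 15 sec following 15 min substrate incubation, room temp.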
Large screens that a line does not name were inactive; ! = not active in a repeat. Sampled rows, rich in hits. Any-hit rate of the full collection: about 7.2%. Unless noted, calls come from the whole dose curve; as a rule, active = well fitted curve in the direction sought with a large enough effect; inconclusive = small, poorly fitted or top-dose-only effect, or another doubt; inactive = no such curve, though single readings can be large; an effect the other way counts as inactive or inconclusive.

COc1ccc(C(O)(CCc2ccccc2)CCN2CCCCC2)cc1 (configuration not stated)	Sm TGR block 2.8µM, Lassa entry inh inconclusive, MARV entry inh inconclusive, HCV inh 32µM
Cc1ccc(/C=C/C(=O)O)cc1S(=O)(=O)NCc1ccco1	Sm TGR block 32µM
COc1cc(CNCCN2CCOCC2)ccc1OCc1ccccc1Cl	Lassa entry inh inconclusive, MARV entry inh inconclusive, HCV inh inconclusive
COc1ccc(N2CC(NC(=O)Cc3cccs3)CC2=O)cc1OC (configuration not stated)	none (no result: RE007 growth inh, MARV entry inh, HCV inh)
COc1ccc(/C=N/NC(=O)c2cccc(Br)c2)cc1Cn1cc(Cl)cn1	FMDV antiviral inconclusive, Lassa entry inh inconclusive, MARV entry inh 7.1µM, HCV inh inconclusive
CCCOc1ccc(C(=O)N(Cc2cccs2)c2ccc(C)cc2)cc1	none (no result: RE007 growth inh, HCV inh)
O=C1C(=O)c2cccnc2-c2ncccc21	FMDV antiviral 4µM, RE007 growth inh inconclusive (no result: Sm TGR block, Lassa entry inh, MARV entry inh, HCV inh)
Cc1c(C(=O)Nc2nccs2)sc2nc(-c3cccs3)cc(C(F)(F)F)c12	MARV entry inh inconclusive, HCV inh 11.2µM
CC1CCCN(C(=O)CN2CCC(c3nc4ccc(Cl)cc4[nH]3)CC2)C1 (configuration not stated)	HCV inh inconclusive (no result: Lassa entry inh, MARV entry inh)
Cc1cc(NC(=O)c2cc(-c3cccnc3)nc3c(C)c(C)ccc23)no1	FMDV antiviral inconclusive, MARV entry inh inconclusive, HCV inh inconclusive
c1ccc(-c2noc(-c3ccco3)n2)nc1	Lassa entry inh inconclusive, MARV entry inh inconclusive
CCCC(=O)Nc1c2c(nn1-c1ccccc1)CSC2	none (no result: Lassa entry inh, MARV entry inh)
CN(C)c1nc(C=C(C#N)C#N)c(Cl)n1-c1ccc(F)cc1	Sm TGR block 1.8µM, FMDV antiviral 14µM, Lassa entry inh inconclusive, MARV entry inh inconclusive, HCV inh inconclusive
COc1cc([N+](=O)[O-])ccc1NC(=O)CC1SC(=Nc2ccc(F)cc2)N(CCC2=CCCCC2)C1=O (configuration not stated)	FMDV antiviral inconclusive, Lassa entry inh 3.2µM, MARV entry inh inconclusive, HCV inh inconclusive
Cc1cc(C(=O)NNC(=O)Nc2ccc(Cl)cc2)no1	none
c1ccc2sc(C3CCN(Cc4nnnn4Cc4ccc5c(c4)OCO5)CC3)nc2c1	FMDV antiviral 20µM, Lassa entry inh inconclusive, MARV entry inh inconclusive, HCV inh inconclusive
c1ccc(C(c2ccccc2)N2CCN(c3nc4ccccc4n4cnnc34)CC2)cc1	FMDV antiviral 28µM, Lassa entry inh inconclusive, MARV entry inh inconclusive, HCV inh inconclusive
O=C(NCc1ccc2c(c1)CCN2C(=O)c1ccc(F)cc1)c1ccco1	Lassa entry inh inconclusive (no result: RE007 growth inh, MARV entry inh, HCV inh)
COc1cc(NS(=O)(=O)c2ccc(NC(=S)NC(=O)c3cccs3)cc2)nc(OC)n1	Sm TGR block 22µM, RE007 growth inh inconclusive
Cc1cccc(C)c1Nc1nn2c(=O)c3cc4c(cc3nc2s1)OCO4	none (no result: RE007 growth inh, HCV inh)
CCc1ccc(OCC(=O)Nc2cc3oc4ccccc4c3cc2OC)c(Br)c1	MARV entry inh inconclusive (no result: RE007 growth inh, HCV inh)
Cc1ccc(S(=O)(=O)Nc2c(O)ccc3ccccc23)cc1	HCV inh inconclusive (no result: Sm TGR block)
COc1ccc(/C=C/C(=O)c2cc(Br)ccc2OC(=O)c2ccco2)cc1OC	Lassa entry inh inconclusive, MARV entry inh 5.8µM!
CCC(=O)N(CCC(c1ccco1)C(C)C)Cc1ccccc1 (configuration not stated)	FMDV antiviral inconclusive, Lassa entry inh inconclusive, MARV entry inh inconclusive
COc1cc(S(=O)(=O)N2CCC(O)(c3cccc(C(F)(F)F)c3)CC2)ccc1-n1cnnn1	HCV inh 1.6µM! (no result: FMDV antiviral)
CCCCNc1nc2c(c(=O)n(Cc3ccc(Cl)cc3)c(=O)n2C)n1C	FMDV antiviral inconclusive, MARV entry inh inconclusive (no result: RE007 growth inh, HCV inh)
COc1ccc(-c2nc3cnccn3c2NCc2ccccc2)cc1SC1CCCCC1	FMDV antiviral inconclusive, HCV inh 10µM (no result: Lassa entry inh, MARV entry inh)
Fc1ccccc1NC(=S)Nc1ccc(Br)cc1	Sm TGR block 50µM, Lassa entry inh inconclusive
Cc1csc(NC(=O)c2ccccc2O)n1	RE007 growth inh inconclusive, MARV entry inh inconclusive
COCC(C)NC(=O)CSc1ncnc2sc(-c3ccccc3)cc12 (configuration not stated)	Sm TGR block inconclusive, HCV inh inconclusive
Cc1c(C(=O)N2CCN(C)CC2)sc2ncnc(NCC3(c4ccccc4)CCOCC3)c12	none (no result: Sm TGR block, RE007 growth inh, Lassa entry inh, MARV entry inh, HCV inh)
OC(c1ccccc1)c1ccncc1 (configuration not stated)	Sm TGR block inconclusive (no result: Lassa entry inh, MARV entry inh)
COc1ccc(/C=N/NC(=O)c2[nH]c(C)c(C(=O)N/N=C/c3ccc(OC)cc3)c2C)cc1	FMDV antiviral inconclusive, Lassa entry inh inconclusive, MARV entry inh inconclusive, HCV inh inconclusive
Cc1ccccc1C1(CC(=O)N2CC3CC4CC(C3)CC2C4)CC(=O)N(Cc2cccnc2)C1=O (configuration not stated)	none (no result: Sm TGR block, RE007 growth inh, Lassa entry inh, MARV entry inh, HCV inh)
CC(=O)c1cc(C(=O)c2ccccc2)sc1Nc1ccccc1	Sm TGR block inconclusive, HCV inh 13µM
CCCn1c(CN(Cc2ccccc2)Cc2ccccc2)nc2c1c(=O)n(C)c(=O)n2C	FMDV antiviral 25µM, MARV entry inh inconclusive, HCV inh 7.9µM
CCOC(=O)CN(C)C(=O)c1cnn(-c2ncc3c(n2)-c2ccccc2CCC3)c1C	none (no result: Sm TGR block, RE007 growth inh, Lassa entry inh, MARV entry inh, HCV inh)
CN(Cc1ccccc1)Cc1nc2c(c(=O)n(C)c(=O)n2C)n1CCc1ccccc1	MARV entry inh inconclusive, HCV inh 35µM (no result: Sm TGR block, FMDV antiviral)
O=C(O)c1cc(/C=C/C(=O)c2cc(F)ccc2O)c2c(c1)COCO2	Sm TGR block 28µM, FMDV antiviral inconclusive (no result: Lassa entry inh, MARV entry inh)
CC(C)CSc1oc(-c2ccco2)nc1S(=O)(=O)c1ccccc1	Sm TGR block 45µM (no result: Lassa entry inh, MARV entry inh)
O=C1OCCC1Sc1nnc(-c2ccccc2)o1 (configuration not stated)	none
CN1C2CCC1CC(OC(c1ccccc1)c1ccccc1)C2 (configuration not stated)	FMDV antiviral inconclusive, MARV entry inh 5µM, HCV inh inconclusive (no result: Lassa entry inh)
Cc1ccccc1-c1nc(NCCN2CCOCC2)c2ccccc2n1	none (no result: Sm TGR block, RE007 growth inh, Lassa entry inh, MARV entry inh, HCV inh)
CCOc1ccc(CCNC(=O)c2cc3cc4ccc(OC)cc4nc3s2)cc1OCC	MARV entry inh inconclusive (no result: RE007 growth inh, HCV inh)
COc1ccc(C(CCN2CCOCC2)c2c(OC)cc(OC)c3c(-c4ccccc4)cc(=O)oc23)cc1 (configuration not stated)	HCV inh 32µM (no result: Sm TGR block, Lassa entry inh, MARV entry inh)
O=c1ccc2cc3ccoc3c(O)c2o1	HCV inh 1µM (no result: Sm TGR block, Lassa entry inh, MARV entry inh)
COc1ccc(-n2nc3c(c2NC(=O)CCCCl)CSC3)cc1	none (no result: Lassa entry inh, MARV entry inh)
C=C1C[C@@]23CC[C@H]4[C@@](C)(CCC[C@@]4(C)C(=O)OC4OC(CO)C(O)C(O)C4O)[C@@H]2CC[C@]1(OC1OC(CO)C(O)C(O)C1OC1OC(CO)C(O)C(O)C1O)C3 (some centres not stated)	none (no result: Sm TGR block, FMDV antiviral, RE007 growth inh, HCV inh)
CC(=O)N1CCCc2cc(S(=O)(=O)N(C)CC(=O)Nc3ccc(Cl)cc3C)ccc21	FMDV antiviral inconclusive (no result: RE007 growth inh, MARV entry inh, HCV inh)

Compound activity as filed in PubChem BioAssay.
